Source: PubChem (National Center for Advancing Translational Sciences (NCATS))
Shown are actives, neighbours in structure and some others; about 19% of the full set was active somewhere.
TDP1 cell CPT: qHTS for Inhibitors of human tyrosyl-DNA phosphodiesterase 1 (TDP1): qHTS in cells in presence of CPT; chicken DT40 Tdp1-/-;hTDP1 cells + 20 nM CPT, ATP luminescence, 48 h; Potency, µM (highest dose often 46.2 µM), most hits filed as inhibitors; 420,000 tested, 12% active; AID 686979, 2013; note: nearly all actives have a fitted effect of over 55% in size
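Cell growth measured by CellTiter-Glo luminescence after a minimum 48 h, 37 C compound exposure with 20 nM CPT in Tdp1-knockout DT40 cells stably expressing hTDP1, seeded 400/well; qHTS titration format.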
HT1080 IDH1KD tx: qHTS for induction of synthetic lethality in tumor cells producing 2HG: qHTS for the HT-1080-IDH1KD cell line; Potency, µM (top dose mostly 46.1 µM), actives largely listed as cytotoxic; AID 686971, 2013; HT-1080 IDH1 knockdown viability, ATP luminescence, 48 h; 360,000 tested, 2% active
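Luminescent ATP read-out (CellTiter-Glo, 10 min at room temperature) after 48 h compound exposure at 37 °C gave viability of IDH1-knockdown HT-1080 cells. Activity was normalised to DMSO and cell-free wells, then fitted as concentration-response curves.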
KB-V1 cytotox: qHTS assay for MDR1-selective chemotherapeutics: Primary screen using the drug-selected MDR subline cells KB-V1 | Potency, µM (doses to about 46.1 µM), usual class: cytotoxic | 400,000 tested, 3.4% active | KB-V1 MDR cells viability, CellTiter-Glo, 72 h; note: nearly all actives have a fitted effect of over 60% in size
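Readout: CellTiter-Glo luminescence, 10 min after addition. Cells: KB-V1 MDR subline, 72 h at 37 degrees C with compound. Analysis: corrected, normalized data fitted to concentration-effect curves.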
HT1080-NT tox: qHTS for induction of synthetic lethality in tumor cells producing 2HG: qHTS for the HT-1080-NT fibrosarcoma cell line. Potency, µM (highest dose often 46.1 µM), actives largely listed as cytotoxic. AID 686970, 2013. 360,000 tested, 1.6% active. HT-1080-NT fibrosarcoma viability, CellTiter-Glo ATP luminescence, 48 h;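 note: NT is the 2HG producing partner of a matched IDH1 knockdown line; nearly all actives have a fitted effect of over 55% in size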
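Luminescent CellTiter-Glo readout after 48 hours of compound exposure at 37 degrees C defined viability of HT-1080-NT cells. Activity was normalized to DMSO wells and cell-free media wells; concentration-response curves were fitted and assigned curve classes.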
KB-3-1 cytotox: qHTS assay for MDR1-selective chemotherapeutics: Primary screen using the parental adenocarcinoma cell KB-3-1; KB-3-1 viability, CellTiter-Glo ATP luminescence, 72 h; Potency, µM (doses to about 46.1 µM), actives largely listed as cytotoxic; 400,000 tested, 1.4% active; note: nearly all actives have a fitted effect of over 60% in size
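Luminescent ATP read-out (CellTiter-Glo) measures survival of drug-naive KB-3-1 cells after 72 h compound exposure at 37 °C. Titration series was screened from lowest to highest concentration, with DMSO vehicle plates as background controls.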
TDP1 cell noCPT: qHTS for Inhibitors of human tyrosyl-DNA phosphodiesterase 1 (TDP1): qHTS in cells in absence of CPT; DT40 Tdp1-/- hTDP1 cells, no CPT, ATP luminescence, 48 h; Potency, µM (doses to about 46.2 µM), most hits filed as inhibitors; 420,000 tested, 15% active; AID 686978, 2013; note: nearly all actives have a fitted effect of over 55% in size
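Compound effects on proliferation are scored in DT40 Tdp1-/-;hTDP1 cells in the absence of CPT. ATP levels (CellTiter-Glo luminescence) are recorded after a ≥48 hr, 37 °C incubation.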
Hits are given with their value; n = inactive; u = inconclusive; x = not tested or not shown; [ ] = dose if it differs, or a comment. Calls come from the whole dose curve; as a rule, active = well fitted curve in the direction sought with a large enough effect; inconclusive = small, poorly fitted or top-dose-only effect, or another doubt; inactive = no such curve, though single readings can be large; an effect the other way counts as inactive or inconclusive.

SMILES | TDP1 cell CPT | HT1080 IDH1KD tx | KB-V1 cytotox | HT1080-NT tox | KB-3-1 cytotox | TDP1 cell noCPT
CCOC(=O)c1c(-c2ccccc2)nnn1-c1nc(OC)nc(N2CCOCC2)n1 | 23.1µM | n | n | n | n | 16.4µM
O=C(COC(=O)c1ccccc1C(=O)c1ccc(Cl)c([N+](=O)[O-])c1)NC1CC1 | 18.4µM | 4.61µM | n | 6.51µM | 8.2µM | 16.4µM
CC1(C)CC2(C)OC2C2(C1)N=NC(=Nc1ccccc1)O2 (stereo not drawn) | 4.1µM | u | n | 9.2µM | u | 4.1µM
CNc1cc(C)c(C#N)c2nc3ccccc3n12 | n | n | n | n | n | n
Cc1ccc(CNC(=O)C(C)n2nc(C)c3sc4ccccc4c3c2=O)cc1 (stereo not drawn) | u | x | n | x | n | u
COc1ccc(/C=N/NC(=O)c2cccc([N+](=O)[O-])c2)cc1OC(=O)c1ccccc1 | 16µM | u | u | n | u | 15µM
Cc1ccc(-c2c(C(=O)c3ccc(Br)cc3)[nH]c(N)c2C(=O)NCc2ccc(Cl)cc2)cc1 | n | n | n | n | n | n
COc1ccc(S(=O)(=O)N2CCN(Cc3cc(=O)n4ccccc4n3)CC2)cc1 | n | n | u | n | n | u
C=CCn1c(SCC(=O)NCc2ccco2)nc2sc3c(c2c1=O)CCCC3 | n | n | n | n | n | n
NCC1CCCCC1CC(=O)O (stereo not drawn) | n | x | x | x | x | n
N#Cc1ccc2ccn(CC(=O)NCc3ccccc3)c2c1 | u | n | n | n | n | 18µM
Brc1ccc(/C=N/Nc2nc3ccccc3o2)cc1 | n | n | n | n | n | n
Cc1occc1C(=O)N/N=C/C1=C(N2CCOCC2)C(=C\c2ccc(Cl)cc2)/CC1 | u | n | n | n | n | 0.92µM
O=C(CCC(=O)N1CCN(Cc2ccc(F)cc2)CC1)Nc1nnc(C2CCCCC2)s1 | u | n | n | n | n | n
COc1ccc(N2CCN(CCCn3c(=S)[nH]c4ccccc4c3=O)CC2)cc1 | u | u | n | n | n | u
CCCN(CCC)C(=O)COc1cc(=O)n(CC)c2ccccc12 | u | n | n | n | n | u
COc1ccc(-c2oc3ncn4nc(COc5ccccc5)nc4c3c2-c2ccc(OC)cc2)cc1 | n | n | n | n | n | u
CCn1c(=O)c(C(=O)NCc2ccc(OC)cc2)c(O)c2ccccc21 | 23µM | n | n | n | n | 23µM
CC(C)c1c(C(=O)N2CCN(CCO)CC2)cnn1-c1nccc(-c2cccs2)n1 | n[9.04 µM] | x | x | x | x | n
COC(C/C=C/C(=O)COCc1ccccc1)OC | 15µM | n | n | n | n | u
CC(C)N1C(=O)C(O)(C2COC(C)(C)CC2=O)c2ccccc21 (stereo not drawn) | 5.8µM | n | n | n | n | 7.3µM
Cc1ccc(C(=O)CNc2ccccc2C)cc1 | n | n | n | n | n | n
CCN(CC)C(=O)[C@H]1C[C@H](CC(=O)NCCc2ccccn2)C(=O)N2CCc3c([nH]c4cc(-c5ccco5)ccc34)[C@]12C | 18µM | n | n | n | n | u
CN1C(=O)/C(=C/c2cc(N=Nc3ccccc3)ccc2O)SC1=S | u | n | n | n | n | 23.1µM
CCCCn1nnnc1C(c1ccccc1)N1CCN(c2c(Cl)cncc2Cl)CC1 (stereo not drawn) | u | u | n | u | n | 16µM
SMILES | TDP1 cell CPT | HT1080 IDH1KD tx | KB-V1 cytotox | HT1080-NT tox | KB-3-1 cytotox | TDP1 cell noCPT
CCC(C)N1C(=O)/C(=C/c2c(NCCCOC(C)C)nc3c(C)cccn3c2=O)SC1=S (stereo not drawn) | u | n | 6.51µM | n | n | 9.2µM
Cc1ccc(C)c(N2CCN(CCCNC(=O)Cn3cc4c(n3)CCC(C)C4)CC2)c1 (stereo not drawn) | 16µM | n | u | n | n | 15µM
Cc1cc(C)n(-c2nc(NCCN(C)C)c3c4c(sc3n2)COC(C)(C)C4)n1 | u | u | n | 18µM | n | 23µM
CCn1c(SCC(=O)Nc2nc(-c3ccc(C)cc3)cs2)nnc1-c1ccccc1 | u | n | 2.59µM | n | u | 18.4µM
COc1cc(/C=C/CN2CCN(Cc3ccc(C)o3)C(CCO)C2)ccc1O (stereo not drawn) | n | n | n | n | n | n
CCN(C(=O)COC(=O)c1ncc(Cl)c(Cl)c1Cl)c1c(N)n(Cc2ccccc2)c(=O)[nH]c1=O | u | n | n | n | n | n
CCOc1ccc(NC(=O)Cn2ccn(-c3ccc(F)c(F)c3)c(=O)c2=O)cc1 | n | x | x | x | x | n
O=C(Nn1cnnc1)c1csc2ccccc12 | n | n | n | n | n | n
O=S(=O)(c1ccc(F)c(F)c1)N1CCCc2ccccc21 | n | n | n | n | n | u
CC(C)c1nc(SCC(=O)N2CCCCC2)c2c(=O)n(C)c(=O)n(C)c2n1 | u | n | u | n | n | u
CCOc1ccc(Nc2nc(NCCN3CCOCC3)nc(OC)n2)cc1 | n | n | 18µM | n | n | n
CC(Oc1ccc(Cl)cc1)C(=O)Nc1ccccc1N1CCOCC1 (stereo not drawn) | u | n | u | n | n | 20.6µM
CCc1ccc(N/C(SC)=C(/C#N)C(N)=O)cc1 | u | n | n | n | n | u
CC(C)(C)NC(=O)COC(=O)c1snc(C(=O)NC2CCCCC2)c1N | n | n | u | u | n | n
Cc1ccc(P(=O)(c2ccc(C)cc2)[C@@H](NC(c2ccccc2)c2ccccc2)c2ccccc2)cc1 | 18.4µM | 16.4µM | 20.6µM | 14.6µM | u | 13µM
CCOc1ccc2nc(SCC(=O)NC(=O)NCc3ccco3)sc2c1 | u | n | n | n | n | 25.9µM
CCN(C(=O)COC(=O)CCNS(=O)(=O)c1ccccc1F)c1c(N)n(Cc2ccccc2)c(=O)[nH]c1=O | n | n | n | n | n | n
CCc1ccc(-c2cc(C)no2)cc1S(=O)(=O)NCCc1ccccc1 | u | u | u | n | u | 18.4µM
COCC(=O)N1CCC[C@@]2(CCN(Cc3ccc(C#N)cc3)C2)C1 | n | x | x | x | x | n
COc1ccc(C2C=C(c3ccccc3)Nc3nc(NC(=O)/C=C/c4ccc(F)cc4)nn32)cc1 (stereo not drawn) | 20.6µM | x | n | x | n | 20.6µM
COc1cccc([C@@H]2CC=C(C(=O)O)[C@H](c3cccc(Cl)c3)N2S(=O)(=O)c2ccc(C)cc2)c1 | n | n | n | n | n | n
Cc1ccc(OCCNc2ccc(S(=O)(=O)N3CCCC3)cn2)cc1 | n | n | u | n | n | u
CC(C)(C)C(=O)OCC(=O)[C@H]1CC[C@H]2[C@@H]3CCC4=CC(=O)CC[C@]4(C)[C@H]3CC[C@]12C | n | x | x | x | x | n
COCCNC(=O)c1cccc2c(-c3cccc(C(N)=O)c3)coc12 | u | n | n | n | n | u
